Measured values reported in PubChem BioAssay (NCI).
This is part of a sample that, as a whole, favours compounds with a hit. Of some 83,000 tested, about 20% had one in any assay.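 Negative percent growth values reflect cell death: -40 means 40% of the cells present at the start died, and -100 means all died.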 Unmarked numbers belong to inactive results. Activity calls are given as the source filed them. Rule for the calls: active = growth percent below 10; inactive = the rest.

Experiments:
Experiment in all cases: NCI-60 one-dose screen, 48 h (100 = growth as untreated, 0 = no growth, -100 = all killed)
Conditions in all cases: 10 µM unless noted
[1] = test system: T-47D breast
[2] = test system: BT-549 breast
[3] = test system: MDA-MB-435 melanoma
[4] = test system: SW-620 colon
[5] = test system: MCF7 breast
[6] = test system: HCT-116 colon
[7] = test system: HCC-2998 colon
[8] = test system: KM12 colon

Structure (SMILES) | growth [1] | growth [2] | growth [3] | growth [4] | growth [5] | growth [6] | growth [7] | growth [8]
COc1cnc2c(c1)C(=O)c1c-2n(CCCn2ccnc2)c(=O)c2cc(OC)c(OC)cc12 | -61.3% (active) | -0.217% (active) | 20.5% | -77.7% (active) | -61.8% (active) | -90.2% (active) | 24.6% | 27.1%
Cc1cc(O)c(=O)cc2c1C[C@H]1CC(C)(C)/C=C/C[C@]3(C)Oc4cc(=O)c(O)cc(C)c4C[C@H]3C[C@H](O)[C@@]1(C)O2 | -2.55% (active) | 1.87% (active) | 15.7% | 15.1% | 7.16% (active) | 11.3% | 30.8% | 23.6%
CC(C)N=C(N/C(N)=N/c1nc2ccccc2s1)NC(C)C | 58.4% | 70% | 35.9% | 33.3% | 43.2% | 17.7% | 76.9% | 65.9%
NS(=O)(=O)c1ccc(Nc2nc(N/N=C/c3ccc(C(F)(F)F)cc3)nc(Nc3ccccc3)n2)cc1 | 31.3% | 48.9% | 19.9% | 54.8% | 10.3% | 9.73% (active) | 53.1% | 21.7%
COc1ccccc1/C=C/C=N/NC1=NC2C(S1)N(C)C(=O)N2c1ccccc1 (configuration not stated) | 77.8% | 10% | -20.6% (active) | 17.7% | 13.4% | 3.81% (active) | 19.9% | 7.34% (active)
O=C(NNc1nc2cc(F)c(F)cc2n2cccc12)c1cccnn1 | 13.7% | 32.3% | 27.8% | 22% | 7.41% (active) | 8.91% (active) | 49.2% | 24.3%
C=CCn1c(SCC(=O)Nc2ccc(OC)cc2)nnc1-c1ccc(Cl)cc1 | 95.5% | 106% | 90.1% | 99.1% | 94.9% | 91.2% | 99.6% | 92.4%
C=CCn1c(SCC(=O)Nc2cccc(C(=O)/C=C/c3ccc(Cl)cc3)c2)nc2ccccc2c1=O | 78.6% | 94.6% | 92.3% | 77.4% | 28.3% | 15.4% | 94.8% | 88%
O=C(CCCCCCN1CC(=O)N2[C@@H](c3ccc(Cl)c(F)c3)c3[nH]c4ccccc4c3C[C@H]2C1=O)NO | 75.6% | 108% | 82.8% | 74.7% | 73.2% | 55.5% | 99.2% | 87.1%
CS(=O)c1nccc(-c2c(-c3ccc(F)c(OCc4ccc(F)cc4)c3)nc3sccn23)n1 (configuration not stated) | -37.3% (active) | 102% | 100% | 73% | -50.1% (active) | 19.7% | 10.2% | 54.5%
N#C/C(=C\c1ccc(Cl)cc1Cl)C(N)=O | 93.7% | 102% | 98.5% | 88.3% | 76.2% | 74% | 103% | 103%
Oc1ccc(CSc2nnc(-c3ccc(Br)cc3)n2-c2ccccc2)c2cccnc12 | 48.1% | 40.3% | 19.5% | 26.6% | 11% | 21.7% | 44.9% | 26.3%
COc1cc2c3c(n(CCCNC4CCC4)c(=O)c2cc1OC)-c1cc2c(cc1C3=O)OCO2 | 53.5% | 76% | -65.7% (active) | -15.4% (active) | -71.5% (active) | -48.4% (active) | -89.3% (active) | 38.7%
COc1cc(/C=C/C(=O)c2ccc(NC(=O)COc3cccc4cccnc34)cc2)cc(OC)c1OC | 90.2% | 81.7% | 88.3% | 69.8% | 20.6% | 23.9% | 112% | 85.8%
COc1cc(O)c2c(c1)[C@H]1O[C@@H]1C[C@H](O)[C@H](O)C(=O)/C=C\C[C@H](C)OC2=O | 30.1% | 2.6% (active) | 19.2% | 21.8% | 43.3% | 27.7% | 65.1% | 90.4%
Nc1nc(N)c2c(n1)NC(c1ccccc1)CC(c1ccc(Nc3nc(NCCO)nc(Nc4ccc(Cl)cc4)n3)cc1)=N2 (configuration not stated) | 62.1% | 79.3% | 41.8% | -83.3% (active) | -71.3% (active) | -92.7% (active) | 68.9% | 47%
CCOC(=O)c1nn(-c2ccc(C)cc2)c(=O)c2c(N)c(C#N)c(-c3ccc(OC)cc3)cc12 | 102% | 130% | 106% | 94.4% | 95.5% | 99.4% | 110% | 95.5%

Structure (SMILES) | growth [1] | growth [2] | growth [3] | growth [4] | growth [5] | growth [6] | growth [7] | growth [8]
O=C(O)c1ccc(-n2cc(CNc3ccc(F)cc3)c(-c3ccc(C(F)(F)F)cc3)n2)cc1 | 78.2% | 103% | 80.9% | 98.6% | 67.8% | 83.3% | 102% | 78.7%
CCN1C(=O)N(CC)C2SC(N/N=C/c3ccc(OC)cc3)=NC21 (configuration not stated) | 80.9% | 18.9% | 0.665% (active) | 20.2% | 15.2% | 6.83% (active) | 13.5% | 13.9%
Cn1cc(-c2nn3cc(-c4cccnc4)nc3s2)c2ccccc21 | 27.7% | 22.2% | -39.1% (active) | 17.1% | 15.8% | 16.8% | 60.2% | 29.6%
O=C1Nc2ccc(Br)cc2/C1=N\c1nnc(-c2ccc(Cl)cc2)o1 | 76.7% | 63.1% | -20.7% (active) | 16.5% | 34.9% | 49.2% | 96.2% | 70%
Oc1ccc(CSc2nnc(-c3ccc(Cl)cc3)o2)c2cccnc12 | 18.5% | 27.9% | 22.3% | 17.3% | 12.4% | 20.8% | 29.1% | 18.4%
Oc1ccc(CSc2nnc(-c3cnccn3)n2-c2ccccc2)c2cccnc12 | 7.38% (active) | 41.8% | 23.4% | 23.8% | 2.85% (active) | 19.3% | 42.1% | 18.9%
CC(=O)C1=NN(c2ccc(Cl)cc2)C(=O)CN1C | 96.6% | 96.6% | 103% | 106% | 96.1% | 99.8% | 104% | 102%
O=[N+]([O-])c1ccc(-c2nnc(SCc3ccc(O)c4ncccc34)n2-c2ccccc2)cc1 | 24.1% | 20% | 14% | 18.6% | 11.4% | 12.4% | 41.9% | 19.2%
N#C/C(=C\c1ccc(N2CCCCC2)cc1)C(=O)Nc1sc2c(c1C#N)CCC2 | 97.7% | 108% | 90% | 100% | 87.3% | 89.8% | 105% | 96.5%
COc1ccc(-c2nc(SCCC(C)C)nc(N/N=C\c3ccc(O)cc3)c2C#N)cc1 | 76.7% | 67.5% | 49.5% | 54.1% | 40.3% | 39.6% | 86.8% | 67%
Cc1cccc(NC(c2cc3cccc4ccc5cccc2c5c43)c2nnnn2C(C)(C)C)c1C (configuration not stated) | 68.4% | 99.2% | 93% | 93.7% | 66.9% | 70.5% | 99.6% | 95.8%
COc1cc(OC)c(S(N)(=O)=O)cc1C(=O)/C=C/c1ccccc1 | 13.6% | 16.7% | 9.57% (active) | 3.85% (active) | 10.9% | 11.7% | 22.3% | 3.96% (active)
COc1ccc(-c2nc3cc(Cl)c(Cl)cc3n2CC(=O)N=Nc2c(O)[nH]c3ccccc23)cc1 | 57.8% | 78.3% | 68.8% | 62.4% | 45.7% | 22.6% | 66% | 68.2%
Nc1n[nH]c2cccc(C#Cc3cccc(NC(=O)c4cccc(OC(F)(F)F)c4)c3)c12 | 33.6% | 85% | 41% | 57.1% | 58.8% | 21.7% | 38% | 58%
COc1ccc(-c2nnc(/N=C3/C(=O)Nc4ccc(Br)cc43)o2)cc1 | 104% | 103% | 94.7% | 100% | 78.8% | 101% | 115% | 89.7%
O=C(N/N=C\c1ccc(Cl)cc1)c1ccc2nc(-c3ccc(Br)cc3)[nH]c2c1 | 0.0838% (active) | 97.7% | 3.54% (active) | -49.3% (active) | -33.2% (active) | -86.8% (active) | -42.5% (active) | -23.2% (active)
COc1ccc(/C(C)=C(\c2ccc(Cl)cc2)c2ccc(OCCN)cc2)cc1 | 95.2% | 91.7% | 76.9% | 36.4% | 72.4% | 42.3% | 30.2% | 78.2%
